According to PubChem BioAssay (NCATS):
Results filed as inconclusive are left out. Where a call stands in place of a potency, no number is given. Unmarked numbers belong to inactive results. Calls of active or inactive are those of the source. The call rests on the fitted dose curve; in most records, active means well fitted cell-killing curve with a large enough effect; inconclusive means small, poorly fitted or top-dose-only effect, or effect the other way; inactive means no such curve, though single readings can be large or run the other way.

Columns and labels:
[1] = Viability qHTS for spleen associated tyrosine kinase inhibitor (SYKi) naive MV4-11 cells (AID 1963823); further: nearly all actives have a fitted effect of over 40% in size
Method in brief: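 Luminescence from CellTiter-Glo, developed 10 min at room temperature, gave viability of MV4-11 cells never exposed to SYK inhibitor. Cells (500/well) had been incubated with compounds for 72 hr under standard culture conditions.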

[2] = Viability qHTS for spleen associated tyrosine kinase inhibitor (SYKi) drug resistant MV4-11 cells (AID 1963824); further: nearly all actives have a fitted effect of over 35% in size
Method in brief: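 SYK inhibitor-resistant MV4-11 AML cells, 500 per well, added to predispensed compounds and incubated 72 hr at 37 C, 5% CO2. Viability measured by CellTiter-Glo luminescence after 10 min at room temperature.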
Potency means the concentration at half of the fitted maximal effect.

| Structure (SMILES) | Potency [1] | Potency [2] | viability (% of control) [1] | viability, % of control [2] |
| --- | --- | --- | --- | --- |
| C/C=C(\C)C(=O)OC1C(C)C2(O)C(C=C(CO)CC3(O)C(=O)C(C)=CC32)C2C(C)(C)C12OC(=O)C(C)C (stereo not drawn) | 0.02 µM (active) | 0.008 µM (active) | – | – |
| C=C(C)C(=O)OC1[C@@H]2C(=C)C(=O)O[C@@H]2C[C@@H](C)[C@@H]2C=CC(=O)[C@@]12C (stereo partly drawn) | 2.27 µM (active) | 2.86 µM (active) | – | – |
| COC(=O)C1=CO[C@@H](O[C@@H]2O[C@H](CO[C@@H]3O[C@H](COC(=O)/C=C/c4ccc(O)cc4)[C@@H](O)[C@H](O)[C@H]3O)[C@@H](O)[C@H](O)[C@H]2O)[C@@H]2C(CO)=CC[C@H]12 | inactive | inactive | – | – |
| Cc1ccc2c(c1)C=Cc1cc(C)ccc1C2c1cn(Cc2ccc(C(=O)Nc3nn[nH]n3)o2)c(=O)[nH]c1=S | inactive | inactive | – | – |
| CC(C)=CCc1cc(O[C@@H]2O[C@H](CO[C@@H]3OC[C@](O)(CO)[C@H]3O)[C@@H](O)[C@H](O)[C@H]2O)ccc1O | inactive | inactive | – | – |
| COc1ccc(CCc2nc3cc(-c4c(C)noc4C)ccc3n2CC(C)N2CCOCC2)cc1Cl (stereo not drawn) | 4.11 µM (active) | 5.17 µM (active) | – | – |
| Cc1cc(=O)oc2cc(NC(=O)[C@H](CCC(=O)O)NC(=O)[C@H](CC(C)C)NC(=O)[C@H](CC(C)C)NC(=O)OCc3ccccc3)ccc12 | inactive | inactive | – | – |
| COC(=O)C1=CO[C@@H](O[C@@H]2O[C@H](CO)[C@@H](O)[C@H](O)[C@H]2O)[C@@H]2[C@@H](C)[C@@H](OC(=O)/C=C/c3ccccc3)[C@@H](O)[C@H]12 | inactive | inactive | – | – |
| C/C=C(\C)C(=O)OCC1OC(OC2OC(COC(=O)/C(C)=C/C)C(OC3OC(CO)C(OC(=O)/C(C)=C/C)C(OC(=O)/C(C)=C/C)C3O)C(O)C2O)C(O)C(O)C1OC1OC(CO)C(OC(=O)/C(C)=C/C)C(OC(=O)/C(C)=C/C)C1O (stereo not drawn) | – | – | 65% [at 9.25 µM] | 58.7% [at 9.25 µM] |
| COC(=O)CCC(=O)OC[C@]1(C)CCC[C@@]2(C)C3CC[C@]4(C)C=CC3(CCC12)C4 (stereo partly drawn) | inactive | inactive | – | – |
| COc1cc(C(C)C)c(Oc2cnc(N)nc2N)cc1I | 10.3 µM (active) | 10.3 µM (active) | – | – |
| C=C1C(=O)O[C@H]2C[C@@H](C)[C@@H]3CCC(=O)[C@@]3(C)C[C@H]12 | 4.11 µM (active) | 2.59 µM (active) | – | – |
| O=C(O)c1cccc(C(=O)CCC2OC(n3cnc4c(=O)[nH]cnc43)C(O)C2O)c1 (stereo not drawn) | inactive | inactive | – | – |
| COc1cc2c(cc1OC)CN(C(=O)/C=C/c1c(-c3ccccc3)n(C)c3ncccc13)CC2 | 2.59 µM (active) | 3.66 µM (active) | – | – |
| Cc1cc2nc(NCCCO)n(CC(=O)c3cc(C(C)(C)C)c(O)c(C(C)(C)C)c3)c2cc1C | 8.2 µM (active) | 8.2 µM (active) | – | – |
| COc1cc(O)c2c(c1Cl)CC(C)OC2=O (stereo not drawn) | inactive | inactive | – | – |
| Cc1nc2c(O)cccc2c(=O)[nH]1 | inactive | inactive | – | – |
| CC1CCC2(NC1)OC1C(O)C3C4CCC5CC(O[C@@H]6O[C@H](CO)[C@@H](O)[C@H](O)[C@H]6O[C@@H]6O[C@@H](C)[C@H](O)[C@@H](O)[C@H]6O)CCC5(C)C4CCC3(C)C1C2C (stereo partly drawn) | inactive | inactive | – | – |
| COc1cc2c(cc1O)CC(O)(CO)C(CO)C2c1ccc(OC2OC(CO)C(O)C(O)C2O)c(OC)c1 (stereo not drawn) | inactive | inactive | – | – |
| C[C@@H]1CC[C@]2(C(=O)OC3OC(CO)C(O)C(O)C3O)CC[C@]3(C)C(=CCC4[C@@]5(C)CC[C@H](O)[C@](C)(C(=O)O)C5CC[C@]43C)C2[C@]1(C)O (stereo partly drawn) | inactive | inactive | – | – |
| FC(F)(F)Oc1ccc(-c2ccc3nnc(C(F)(F)F)n3c2)cc1 | inactive | inactive | – | – |
| C=C1C(=O)OC2/C=C(\C)CC/C=C(\C)CC(OC(C)=O)C12 (stereo not drawn) | 2.59 µM (active) | 2.59 µM (active) | – | – |
| C/C=C/C1=CC2=C(CO1)C(=O)C(C)(OC(=O)c1c(C)cc(O)cc1OC)C(O)C2 (stereo not drawn) | 5.7 µM (active) | 5.08 µM (active) | – | – |
| CC(O)(C(=O)C1CC1(CO)COC1OC(CO)C(O)C(O)C1O)C1C(O)CC2C3CC=C4CC(O)CC(O)C4(C)C3C(O)CC21C (stereo not drawn) | 0.217 µM (active) | 0.217 µM (active) | – | – |
| CC1CCC2(C(=O)O)CCC3(C)C(=CCC4C5(C)CCC(OC(=O)/C=C/c6ccccc6)C(C)(C)C5CCC43C)C2C1C (stereo not drawn) | inactive | inactive | – | – |
| O=C(COc1ccc(C(=O)c2ccccc2)cc1)NC1CCN(Cc2ccccc2)CC1 | 9.2 µM (active) | 7.31 µM (active) | – | – |
| CC(/C=C/[C@]1(O)[C@@]2(C)CO[C@@]1(C)C[C@@H](O)C2)=C\C(=O)O[C@@H]1O[C@H](CO)[C@@H](O)[C@H](O)[C@H]1O | inactive | inactive | – | – |

| Structure (SMILES) | Potency [1] | Potency [2] | viability (% of control) [1] | viability, % of control [2] |
| --- | --- | --- | --- | --- |
| CCCCCCOC(=O)NC(=N)c1ccc(NCc2nc3cc(C(=O)N(CCC(=O)OCC)c4ccccn4)ccc3n2C)cc1 | 2.35 µM (active) | 1.48 µM (active) | – | – |
| CCN1CCN(Cc2ccc(-c3cc4c(NC(C)c5ccccc5)ncnc4[nH]3)cc2)CC1 (stereo not drawn) | 0.92 µM (active) | 1.3 µM (active) | – | – |
| OC[C@H]1O[C@@H](OCCc2ccccc2)[C@H](O[C@@H]2OC[C@](O)(CO)[C@H]2O)[C@@H](O)[C@@H]1O | inactive | inactive | – | – |
| CCOC(=O)[C@H](CCc1ccccc1)CC1(C(=O)N[C@H]2CCc3ccccc3N(CC(=O)O)C2=O)CCCC1 | 14.6 µM (active) | 14.6 µM (active) | – | – |
| COC(=O)C(C)C1CCC2(C)C(=O)C=CC(C)(O)C2C1O (stereo not drawn) | inactive | inactive | – | – |
| COC(=O)C1=CO[C@@H](O[C@@H]2O[C@H](CO)[C@@H](O)[C@H](O)[C@H]2O)[C@@H]2[C@@](C)(O)[C@@H](OC(=O)/C=C/c3ccc(O)cc3)C[C@]12O | inactive | inactive | – | – |
| O=C(NC(NC(=S)Nc1ccc(F)c([N+](=O)[O-])c1)C(Cl)(Cl)Cl)C(c1ccccc1)c1ccccc1 (stereo not drawn) | 3.26 µM (active) | 3.26 µM (active) | – | – |
| COc1c/c(=C2\C=c3ccccc3=N2)[nH]/c1=C\c1[nH]c(C)cc1C | 5.17 µM (active) | 5.8 µM (active) | – | – |
| CN[C@@H]1[C@@H](O)[C@@H](O[C@@H]2[C@@H](O)[C@H](O[C@H]3O[C@H](CN)[C@@H](O)[C@H](O)[C@H]3O)[C@@H](N)C[C@H]2NC(=O)[C@@H](O)CN)OC[C@]1(C)O | inactive | inactive | – | – |
| C=C1C(=O)O[C@H]2C3=C(C)CCC[C@]3(C)C(=O)C[C@@H]12 | 1.3 µM (active) | 0.92 µM (active) | – | – |
| C/C=C/C1OC2=C(C(=O)OC2(C)O)C(O)C1O (stereo not drawn) | inactive | inactive | – | – |
| COc1cc(C(CO)C(OC2OC(CO)C(O)C(O)C2O)c2ccc(O)c(OC)c2)ccc1O (stereo not drawn) | inactive | inactive | – | – |
| COc1cc(C(C)=O)ccc1O[C@@H]1O[C@H](CO)[C@@H](O)[C@H](O)[C@H]1O | inactive | inactive | – | – |
| C/C=C1\[C@H](OC2OC(COC3OC(CO)C(O)C(O)C3O)C(O)C(O)C2O)OC=C(C(=O)OC)[C@H]1CC(=O)OCCc1ccc(O)cc1 (stereo partly drawn) | inactive | inactive | – | – |
| CSC(=O)OCC1=C[C@@H]2OC(=O)C3=CO[C@@H](O[C@@H]4O[C@H](CO)[C@@H](O)[C@H](O)[C@H]4O)[C@H]1[C@@H]32 | inactive | inactive | – | – |
| O=C(O[C@H]1[C@@H]2C=CO[C@@H](O[C@@H]3O[C@H](CO)[C@@H](O)[C@H](O)[C@H]3O)[C@@H]2[C@@]2(CO)O[C@@H]12)c1ccc(O)cc1 | inactive | inactive | – | – |
| C=C1C(=O)O[C@@H]2C[C@@]3(C)C[C@@H](O)C[C@H](C)C3=C[C@H]12 | 5.17 µM (active) | 3.66 µM (active) | – | – |
| C=C1CC2OC(=O)C(=C)C2C(O)/C=C(\C)CCC1O (stereo not drawn) | 18.4 µM (active) | 13 µM (active) | – | – |
| CC1=C(C(=O)OC2OC(COC3OC(CO)C(O)C(O)C3O)C(O)C(O)C2O)C(C)(C)CCC1 (stereo not drawn) | inactive | inactive | – | – |
| C=CC(C)(C)c1[nH]c2ccccc2c1C[C@@H]1NC(=O)[C@H](C)NC1=O | inactive | inactive | – | – |
| CC(C)=CCC[C@](C)(O[C@@H]1O[C@H](CO)[C@@H](O)[C@H](O)[C@H]1O)[C@H]1CC[C@]2(C)[C@@H]1[C@H](O)CC1[C@@]3(C)CC[C@H](O)C(C)(C)C3[C@@H](O[C@@H]3O[C@H](CO)[C@@H](O)[C@H](O)[C@H]3O[C@@H]3OC[C@@H](O)[C@H](O)[C@H]3O)C[C@]12C (stereo partly drawn) | – | – | 84.7% [at 9.25 µM] | 84.8% [at 9.25 µM] |
| CC1OC(O[C@H]2CC[C@@]3(C)C(CC[C@]4(C)C3CC=C3C5CC(C)(C)CC[C@]5(C(=O)OC5OC(CO)C(OC6OCC(OC7OCC(O)C(O)C7O)C(O)C6O)C(O)C5O)CC[C@]34C)C2(C)C)C(O)C(O)C1OC1OC(CO)C(O)C(OC2OC(CO)C(O)C(O)C2O)C1O (stereo partly drawn) | – | – | 54.2% [at 9.25 µM] | 62.2% [at 9.25 µM] |
| COc1ccc(C2=NC(c3ccc(Cl)cc3)C(c3ccc(Cl)cc3)N2C(=O)N2CCNC(=O)C2)c(OC(C)C)c1 (stereo not drawn) | 16.4 µM (active) | 18.4 µM (active) | – | – |
| CC1=C(C(=O)O)/C(=C/CO[C@@H]2O[C@H](COC(=O)/C=C/c3ccc(O)cc3)[C@@H](O)[C@H](O)[C@H]2O)C(O)C1 (stereo partly drawn) | inactive | inactive | – | – |
| CC1(O)CCC2C(C3C1CCC3(C)O)C2(C)C (stereo not drawn) | inactive | inactive | – | – |
| CC1(C)CC[C@]2(C(=O)O[C@@H]3O[C@H](CO)[C@@H](O)[C@H](O)[C@H]3O)CC[C@]3(C)C(=CCC4[C@@]5(C)C[C@@H](O)[C@H](O)[C@](C)(C(=O)O)C5CC[C@]43C)C2C1O (stereo partly drawn) | inactive | inactive | – | – |
| CC(C)C1(O)C=C2C(=O)CC3C(C)(C(=O)O)CCCC3(C)C2CC1 (stereo not drawn) | inactive | inactive | – | – |
